# High-throughput results: PubChem BioAssay, several laboratories
# Cl transport mod: modulators of human KCC2 chloride dependent transport; Q9H2X9; KCC2 cells, thallium flux FluoZin-2 fluorescence; B-score of Tl+ flux slope (higher = more flux/activation; lower = inhibition) at 10 µM; hit rate 2.2% among 190,000; AID 1456;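 active = thallium flux slope and its plate-corrected score both differing from the plate sample mean at a set confidence after two filtering rounds, in either direction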;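 note: slope of fluorescence scaled to starting intensity during 10 to 20 s after thallium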
# L major viab: inhibitors of Leishmania major promastigote growth | Leishmania major promastigotes, resazurin fluorescence viability | hit rate 9% among 200,000 | inhibition, % at 10 µM | AID 1063; in the data active = inhibition above about 50%;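 note: promastigotes grown with compound for 44 hours at 28 °C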
# WT yeast gro inh: growth inhibition of WT yeast, mitochondrial fusion screen; hit rate 2.1% among 190,000; AID 1362; inhibition, % at 10 µM; mitochondrial fusion phenotypic screen, WT strain; in the data active = inhibition above about 58%; tested in S. cerevisiae
# m-calpain inh: blocks pig calpain II enzyme activity | purified calpain II, fluorogenic peptide substrate, 30 min | inhibition, % at 16 µM | hit rate 0.37% among 220,000;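 active = inhibition above about 50%, limit read from the data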
# ROMK mod: modulates human ROMK potassium channel activity; P48048; Tet-inducible ROMK, thallium flux fluorescence; actives lie on both sides; B-score at 10 µM; hit rate 2% among 130,000;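 active = signal ratio slope over the read window, or its plate-corrected B-score, at least 3 SD from the plate mean, either direction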;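 note: B-score of the F/F0 ratio slope over 7 to 12 s after thallium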
# * marks the source's active call; other numbers are inactive results; i = inactive; . = not tested or not shown. The list is not random: actives were taken first. Their share in the collection is about 12%.
SMILES,Cl transport mod,L major viab,WT yeast gro inh,m-calpain inh,ROMK mod
CCOC(=O)c1sc(NC(=O)c2cc3n(n2)C(C(F)(F)F)CC(c2ccccc2)N3)c(C(=O)OCC)c1C (stereo not given),.,0,1,-175,0.67
COc1ccccc1NC(=S)N1CCN(Cc2ccc3c(c2)OCO3)CC1,0.41,96*,16,20,1.1
COc1ccc(-c2nnc(Nc3nc4c(OC)cccc4s3)o2)cc1,9.5*,79*,26,-136,.
Cc1ccc(C)c2sc(NC(=O)c3ccc(N4CCCCC4)c([N+](=O)[O-])c3)nc12,0.19,81*,6,-70,1.2
CC(=O)NC1(c2nnnn2CCOC(=O)Nc2ccc(Cl)cc2)CCCC1,0.42,-5,15,11,-0.42
CCC(C)(C)NC(=O)C(c1ccc(OC)cc1)N(Cc1ccco1)C(=O)CCC(=O)Nc1cc(C)on1 (stereo not given),-0.45,96*,0,6,.
COc1ccc(N(CC(=O)NCCC2=CCCCC2)S(=O)(=O)c2ccc(C)cc2)cc1OC,-0.42,85*,6,6,-0.063
COc1ccc(NC(=O)Cn2c(-c3ccccc3)cc(C(C)=O)c2C)c(OC)c1,-1.6,9,1,9,.
CN1/C(=C\C(=S)Nc2ccccc2)C(C)(C)c2ccccc21,0.085,42,61*,28,0.48
CC(OC(=O)c1ccc2c(=O)n3c(nc2c1)CCCCC3)C(=O)Nc1ccc(F)cc1Cl (stereo not given),1.6,56*,18,-16,.
c1ccc(CCn2nnnc2C(c2cccs2)N2CCN(Cc3ccc4c(c3)OCO4)CC2)cc1 (stereo not given),-0.28,80*,2,17,-3.1*
CCCOC(=O)c1ccc(NC(=O)CCOc2ccccc2)cc1,-0.36,31,17,14,-0.11
CCCCN(C)C(=O)CCC(=O)NNc1nc2ccccc2c2nc(C)nn12,0.14,1,3,-13,0.18
COc1ccccc1N(C)S(=O)(=O)c1ccc(C(=O)NCC(C)C)cc1,-0.076,93*,.,8,-0.27
CC1CCCN(c2ccc([N+](=O)[O-])s2)C1 (stereo not given),0.96,-7,-1,6,0.2
Cc1ccc(NCC(=O)N/N=C\c2ccc([N+](=O)[O-])o2)cc1,-0.97,100*,4,0,-0.67
COc1cccc(N2CCN(C(=O)CCCCCNc3nc(=S)[nH]c4ccccc34)CC2)c1,-1.8,74*,15,-14,-1.4
O=C1c2ccccc2OC2(C=Cc3ccccc3O2)N1Cc1ccccc1 (stereo not given),-0.56,24,69*,8,0.19
CC(/C=C/c1ccccc1)=N/NC(=O)CNC(=O)c1ccc2c(c1)OCO2,0.35,-8,30,3,.
Cc1ccc2nc(NCc3ccccc3)c(C=NCc3ccccc3)c(=O)n2c1,-0.11,-10,20,-12,0.89
CS(=O)(=O)N(CC(=O)Nc1cccc([N+](=O)[O-])c1)c1cccc(F)c1,0.37,11,-7,0,-0.24
COc1cccc(CN(Cc2cccnc2)S(=O)(=O)c2ccc(-n3cnnn3)c(C)c2)c1OC,0.32,98*,-7,-23,2.2
O=C(NCc1cccnc1)c1ccc(Br)s1,0.26,.,.,-16,.
CCOC(=O)C1=C(N)OC2=C(C(=O)CC(C)(C)C2)C1c1cccnc1 (stereo not given),-1.1,78*,-12,-4,.
COc1ccc(CN2CCC(CO)(Cc3ccccc3C(F)(F)F)CC2)c(F)c1,0.14,77*,27,17,-1.4
SMILES,Cl transport mod,L major viab,WT yeast gro inh,m-calpain inh,ROMK mod
CN(C(=O)Nc1cnccc1C(F)(F)F)C1CCCCC1,1.1,.,.,-14,.
CS(=O)(=O)N1CCN(c2ccc(NC(=S)NC(=O)c3ccccc3[N+](=O)[O-])cc2)CC1,0.026,-8,-16,-5,0.42
CC(=O)Nc1nc(CCN2C(=O)c3ccccc3C2=O)cs1,0.63,-5,-4,2,0.16
O=C(NCc1ccc(F)cc1)c1ccc(S(=O)(=O)Nc2cccc(C(F)(F)F)c2)cc1,-0.79,66*,5,4,-1.7
CCOc1cc(-c2c(C#N)c(N)nc3c2CCc2ccccc2-3)ccc1O,0.44,90*,43,-88,1.1
CCOC(=O)c1cn(CC(=O)Nc2ccc(OC)cc2OC)nn1,-0.21,1,-7,16,-0.92
CN(C)CCCN(C(=O)COc1ccccc1)c1nc2ccc(Cl)cc2s1,0.8,13,26,2,-0.83
COc1ccc(NC(=O)/C(C#N)=C/c2ccc3c(c2)n(C)c(=O)n3C)cc1,0.027,57*,-13,-29,0.044
O=C(Nc1nc2c(s1)C(=O)CCC2)c1ccccc1,0.28,-1,21,15,.
CC1CCCC(NC(=O)CNCc2ccccc2F)C1C (stereo not given),-0.57,-10,-16,-4,0.044
CN(C)C(=O)CCCCCCCCC(=O)N(C)C,0.92,.,.,-3,.
